# Results as given in PubChem BioAssay (EPA / NIEHS).
# Records with an inconclusive call do not appear. Some structures have more than one record in an assay (separate samples or runs), and their calls can disagree. Calls of active or inactive are those of the source. The calls were made as follows: active = hit-call score of the fitted dose curve at least 0.9, where 1 is the maximum; inconclusive = response in the unintended direction; inactive = score below 0.9.
# Legend:
# [1] = ACEA_AR_agonist_AUC_viability: ACEA Biosciences xCELLigence Real-Time Cell Analysis on Androgen Receptor Agonism for Viability (AID 2283775);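 as to AC50: viability read 80 hours after compound addition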
# How it was run: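 Read-out is area under the impedance curve at 80 h post-dose in 22Rv1 cells, with DMSO as baseline and signal loss taken as reduced viability. Compounds ran in duplicate from 100 uM final.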
# [2] = ACEA_AR_antagonist_AUC_viability: ACEA Biosciences xCELLigence Real-Time Cell Analysis on Androgen Receptor Antagonism for Viability (AID 2283776);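 also: 22Rv1 human prostate cancer cells growing on impedance electrode plates; area under impedance growth curve at 80 h after dosing as viability; hits lower the growth signal relative to DMSO meaning cytotoxicity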
# How it was run: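 Real-time electrical impedance tracks 22Rv1 proliferation after continuous compound exposure (top 100 uM final, 1:4 steps, 8 concentrations). The 80 h area-under-curve serves as the cytotoxicity readout relative to DMSO.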
# [3] = ACEA_ER_AUC_viability: ACEA Biosciences xCELLigence Real-Time Cell Analysis on Estrogen Receptor Agonism for Viability (AID 2283782);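 also: hit means loss of impedance signal meaning reduced cell growth or viability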
# How it was run: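 T47D cells preconditioned in phenol red-free RPMI with charcoal-stripped FBS, then dosed with 8-point 1:4 series from 100 uM (up to 0.5% DMSO). Impedance monitored up to ~80 h; area-under-curve loss versus DMSO taken as viability.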
# AR (gene 367) [4] = biological target: AR (gene 367) (UniProt P10275); assay: ACEA_AR_agonist_80hr: ACEA Biosciences xCELLigence Real-Time Cell Analysis on Androgen Receptor Agonism for Proliferation (AID 2283783);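 also: hits increase impedance growth signal above DMSO baseline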
# How it was run: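 Proliferation of 22Rv1 prostate cancer cells tracked by electrical impedance, endpoint taken at 80 hours after dosing. Eight-point 1:4 dilutions from 100 uM maximum final, duplicate; testosterone and MG132 as positive controls, assay media as negative.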
# AR (gene 367) [5] = biological target: AR (gene 367) (UniProt P10275); assay: ACEA_AR_antagonist_80hr: ACEA Biosciences xCELLigence Real-Time Cell Analysis on Androgen Receptor Antagonism for Proliferation (AID 2283787);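 also: 22Rv1 human prostate cancer cells with growth followed by electrical impedance; hits lower the impedance growth signal relative to DMSO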
# How it was run: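 22Rv1 cells in assay medium, growth tracked by electrical impedance; compounds eight-point 1:4 dilutions from 100 uM final, duplicate plates. Endpoint at 80 h; loss of signal versus DMSO.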
# [6] = test system: frog Estrogen Receptor (ESR1), gene 398734; assay: ATG_frER1_XSP1: Attagene TRANS-FACTORIAL Multi-Species (XSP1) HepG2 Assay for frog Estrogen Receptor (ESR1) (AID 2283777)
# How it was run: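 HepG2 cells transiently transfected with frog ER–GAL4 chimera and GAL4-UAS reporter, with 3 nM 6-alpha-fluorotestosterone present; 24 h dosing, reporter mRNA quantified by RT-PCR and capillary electrophoresis, gain of signal versus DMSO.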
# [7] = biological target: chicken Estrogen Receptor (ESR1), ESR1 (gene 396099) (UniProt P06212); assay: ATG_chERa_XSP1: Attagene TRANS-FACTORIAL Multi-Species (XSP1) HepG2 Assay for chicken Estrogen Receptor (ESR1) (AID 2283779)
# How it was run: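 HepG2 cells transiently transfected with GAL4-UAS reporter units for chimeric chicken ERα-Gal4, dosed 24 h with 3 nM 6-alpha-fluorotestosterone present. Reporter mRNA by RT-PCR and capillary electrophoresis; gain-of-signal fit versus DMSO.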
# [8] = test system: turtle Estrogen Receptor (ESR1), gene 101933533; assay: ATG_trERa_XSP1: Attagene TRANS-FACTORIAL Multi-Species (XSP1) HepG2 Assay for turtle Estrogen Receptor (ESR1) (AID 2283781)
# How it was run: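 Turtle ERa as a GAL4 chimera in transiently transfected HepG2 cells; reporter mRNA quantified 24 h after dosing by RT-PCR and capillary electrophoresis. 3 nM 6-alpha-fluorotestosterone present; gain of signal versus DMSO.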
# [9] = ATG_M_06_XSP1: Attagene TRANS-FACTORIAL Multi-Species (XSP1) HepG2 Assay for M06 Transcription Factor (Internal Marker) (AID 2283790)
# Procedure: ATG_XSP1_multi-species_TRANS is a cell-based, multiplexed assay created by modifying the existing Attagene TRANS-FACTORIAL system to include a panel of nuclear receptors from some or all the following species: human (Homo sapiens), mouse (Mus musculus), frog (Xenopus laevis), zebrafish (Danio rerio), chicken (Gallus gallus), and turtle (Chrysemys picta). The ECOTOX-FACTORIAL format uses HepG2, a human liver cell line, with measurements taken at 24 hours after chemical dosing in a 24-well plate. Xsp1 included 3 nM 6-alpha-fluorotestosterone to partially stimulate the androgen receptor.ATG_M_06_XSP1 is one of 29 assay components measured or calculated from the ATG_XSP1_multi-species_TRANS assay. It is designed to make measurements of mRNA induction, a form of inducible reporter, as detected with fluorescence intensity signals by Reverse transcription polymerase chain reaction (RT-PCR) and Capillary electrophoresis technology.This assay endpoint, ATG_M_06_XSP1, was analyzed in the positive analysis fitting direction relative to DMSO as the negative control and baseline of activity. […] Furthermore, this assay endpoint can be referred to as a secondary readout, because this assay has produced multiple assay endpoints where this one serves a background control function. […]
# [10] = STM_H9_NormalizedViability: Cytotoxicity Assessment at 120 hours in the Stemina devTOX quickPredict H9 human embryonic stem cell (hESC)-based Assay (AID 2283784)
# How it was run: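 Chemicals are tested blinded on H9 human embryonic stem cells in the pluripotent state, with medium exchanged daily. After background correction, fluorescence from CellTiter-Fluor is scaled against 0.1% DMSO wells, and decreases are scored.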
# Sequence of AR (gene 367) (P10275 whole entry, looked up): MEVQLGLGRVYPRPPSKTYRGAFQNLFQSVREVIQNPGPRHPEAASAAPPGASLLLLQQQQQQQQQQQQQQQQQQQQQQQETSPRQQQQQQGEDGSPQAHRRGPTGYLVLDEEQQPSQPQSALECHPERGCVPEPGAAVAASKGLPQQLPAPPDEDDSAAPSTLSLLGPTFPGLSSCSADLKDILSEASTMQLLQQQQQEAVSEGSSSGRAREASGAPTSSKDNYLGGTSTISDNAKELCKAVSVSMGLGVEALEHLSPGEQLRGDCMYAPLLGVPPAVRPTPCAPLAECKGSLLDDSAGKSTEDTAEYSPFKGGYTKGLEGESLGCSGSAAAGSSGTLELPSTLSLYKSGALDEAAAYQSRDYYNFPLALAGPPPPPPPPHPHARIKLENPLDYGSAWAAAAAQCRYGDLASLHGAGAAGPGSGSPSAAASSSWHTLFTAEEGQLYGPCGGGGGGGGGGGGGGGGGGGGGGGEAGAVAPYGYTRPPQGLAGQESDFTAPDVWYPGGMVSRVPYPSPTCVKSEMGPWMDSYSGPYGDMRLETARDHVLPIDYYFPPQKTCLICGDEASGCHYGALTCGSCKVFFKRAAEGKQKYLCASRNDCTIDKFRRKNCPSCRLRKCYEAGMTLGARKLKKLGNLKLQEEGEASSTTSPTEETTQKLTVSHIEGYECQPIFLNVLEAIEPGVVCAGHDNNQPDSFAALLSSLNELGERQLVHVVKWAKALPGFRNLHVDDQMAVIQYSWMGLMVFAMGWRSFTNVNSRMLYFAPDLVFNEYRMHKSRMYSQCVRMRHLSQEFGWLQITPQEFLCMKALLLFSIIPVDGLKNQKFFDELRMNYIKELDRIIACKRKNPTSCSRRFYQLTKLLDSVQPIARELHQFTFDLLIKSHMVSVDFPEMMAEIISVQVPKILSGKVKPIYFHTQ
# Sequence of chicken Estrogen Receptor (ESR1), ESR1 (gene 396099) (P06212 whole entry, looked up, the tested form may be a part): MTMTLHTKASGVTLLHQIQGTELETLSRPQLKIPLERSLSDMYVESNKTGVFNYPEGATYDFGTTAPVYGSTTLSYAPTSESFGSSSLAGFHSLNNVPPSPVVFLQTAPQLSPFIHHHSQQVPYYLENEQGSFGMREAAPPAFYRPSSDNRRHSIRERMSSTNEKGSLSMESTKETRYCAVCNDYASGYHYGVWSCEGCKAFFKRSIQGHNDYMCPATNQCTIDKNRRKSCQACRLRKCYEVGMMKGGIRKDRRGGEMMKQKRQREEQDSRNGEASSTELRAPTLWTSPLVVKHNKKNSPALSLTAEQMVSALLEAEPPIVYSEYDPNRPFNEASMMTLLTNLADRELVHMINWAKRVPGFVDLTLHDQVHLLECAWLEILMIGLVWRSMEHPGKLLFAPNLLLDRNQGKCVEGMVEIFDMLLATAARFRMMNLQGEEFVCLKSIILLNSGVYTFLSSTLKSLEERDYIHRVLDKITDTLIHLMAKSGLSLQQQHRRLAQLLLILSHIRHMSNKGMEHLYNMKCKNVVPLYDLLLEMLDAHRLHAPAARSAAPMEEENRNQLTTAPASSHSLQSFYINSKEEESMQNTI
smiles,measurement,setting,value
CC12CCC(C1)C(C)(C)C2O (stereo not given),outcome,[1],inactive
same,outcome,[2],inactive
same,outcome,[3],inactive
CN1CCc2cccc3c2[C@H]1Cc1ccc(O)c(O)c1-3,AC50,[1],11.4 µM (active)
same,AC50,[2],4.25 µM (active)
same,AC50,[3],7.27 µM (active)
CC(C)(CO)CO,outcome,[1],inactive
same,outcome,[2],inactive
same,outcome,[3],inactive
same,outcome,AR (gene 367) [4],inactive
same,outcome,AR (gene 367) [5],inactive
CC(C)(C)C1CCC(O)CC1 (stereo not given),outcome,[1],inactive
same,outcome,[3],inactive
CN(C)C,outcome,[1],inactive
same,outcome,[3],inactive
C#C[C@]1(O)CC[C@H]2[C@@H]3CCc4cc(O)ccc4[C@H]3CC[C@@]21C,outcome,[1],inactive
same,AC50,[2],30.5 µM (active)
same,outcome,[2],inactive
same,AC50,[6],39.3 pM (active)
same,AC50,[7],61.7 pM (active)
same,AC50,[8],40.3 pM (active)
same,outcome,[9],inactive
COc1cc(OC)c2ccc(=O)oc2c1,AC50,[1],0.94 µM (active)
same,AC50,[2],0.25 µM (active)
same,AC50,AR (gene 367) [5],3.3 µM (active)
CCCCCCCCOC(=O)c1ccc(O)cc1,outcome,[1],inactive
same,AC50,[3],24.7 µM (active)
CC(=O)C1=C(C)[C@@H]2C[C@@]3(C1)[C@H](C)CC[C@H]3C2(C)C,outcome,[1],inactive
same,outcome,[2],inactive
same,AC50,[3],88.1 µM (active)
CCCCCCOc1ccc(O)cc1,AC50,[1],10.9 µM (active)
same,AC50,[2],10.4 µM (active)
same,AC50,AR (gene 367) [5],13.3 µM (active)
CCCCCCCCCCOC(=O)c1ccccc1C(=O)OCCCCCCCC,outcome,[1],inactive
same,outcome,[2],inactive
same,outcome,AR (gene 367) [5],inactive
C1=COCCC1,outcome,[1],inactive
same,outcome,[2],inactive
same,outcome,[3],inactive
CC/C(=C(\c1ccccc1)c1ccc(OCCN(C)C)cc1)c1ccccc1,AC50,[1],10.4 µM (active)
same,AC50,[2],11 µM (active)
same,outcome,[2],inactive
same,outcome,[9],inactive
O=C(O)c1ccccc1O,outcome,[1],inactive
same,AC50,[10],7090 µM (active)
CCC(C)(C)C1CCC(=O)CC1,outcome,AR (gene 367) [4],inactive
same,outcome,AR (gene 367) [5],inactive
CC1COC(=O)O1 (stereo not given),outcome,AR (gene 367) [4],inactive
same,outcome,AR (gene 367) [5],inactive
CC(C)C(=O)OCC=Cc1ccccc1,outcome,[3],inactive
CC(=O)CCC=C(C)CCC=C(C)C,AC50,[3],63.6 µM (active)
CC1=CC(C)C(C=O)C(C)C1 (stereo not given) (tested in a mixture with another compound),AC50,[3],50 µM (active)
CC/C=C\CCOC(C)OCC (stereo not given),outcome,[3],inactive
CCCCCc1cccc(=O)o1,outcome,[3],inactive
C=C(C)C(=O)OCCC(F)(F)C(F)(F)C(F)(F)C(F)(F)C(F)(F)C(F)(F)C(F)(F)C(F)(F)F,outcome,[3],inactive
C=CC(C)(CCC=C(C)C)OC(=O)CC (stereo not given),AC50,[3],50 µM (active)
CC(=O)N(C)C,outcome,AR (gene 367) [5],inactive
CCCCCCCCCCCCCC(=O)OCC,AC50,[3],50 µM (active)
NCCCOCCOCCOCCCN,AC50,[3],86.7 µM (active)
CC(C)=CCCC(C)=CC(=O)O,outcome,[3],inactive
CC/C=C\CCOC(=O)C(C)C,outcome,[3],inactive
CCCCCCOC(C)=O,AC50,[3],38.5 µM (active)
same,outcome,[10],inactive
OCCCO,outcome,[3],inactive
CC(C)Cc1ccc(C(C)C(=O)O)cc1 (stereo not given),outcome,[3],inactive
CCCCC(CC)COC(=O)COc1ccc(Cl)cc1C (stereo not given),outcome,[3],inactive
CC(=O)CCC(=O)O,outcome,[3],inactive
CN(C)c1ccc(C=O)cc1,outcome,[3],inactive
O=C(O)c1ccc(C(=O)O)c(C(=O)O)c1,outcome,[3],inactive
CC(=O)OCC=C(C)CCC=C(C)CCC=C(C)C,outcome,[3],inactive
O=S1(=O)CC=CC1,outcome,[3],inactive
CC1=CC[C@@H](C(C)(C)O)CC1,outcome,[3],inactive
CCOC(=O)COC(=O)c1ccccc1C(=O)OCC,outcome,[3],inactive
CC(=O)OC/C=C(C)/C=C/C=C(C)/C=C/C1=C(C)CCCC1(C)C,AC50,[3],68.5 µM (active)
same,AC50,[10],87.5 µM (active)
NS(=O)(=O)c1cc(C(=O)O)c(NCc2ccco2)cc1Cl,outcome,[3],inactive
Cc1cc(N)n(-c2ccccc2)n1,outcome,[3],inactive
CCCCC/C=C\C=C\C(=O)OCC,AC50,[3],80.8 µM (active)
Nc1ccn([C@H]2CC[C@@H](CO)O2)c(=O)n1,outcome,[3],inactive
CC(C)(O)CCc1ccccc1,outcome,[3],inactive
CC1=CC(=O)[C@H]2C[C@@H]1C2(C)C,AC50,[3],31 µM (active)
C=CC(=O)OCC(CO)(COC(=O)C=C)COC(=O)C=C,AC50,[3],2.64 µM (active)
NC(N)=NC(N)=NCCc1ccccc1,outcome,[3],inactive
C[C@H](CCC(=O)O)[C@H]1CC[C@H]2[C@@H]3CC[C@@H]4C[C@H](O)CC[C@]4(C)[C@H]3CC[C@]12C,AC50,[3],85.2 µM (active)
CC1(C)CC(=O)CC(C)(C)N1,outcome,[3],inactive
CCOC(=O)C=Cc1ccccc1,outcome,[10],inactive
CC1(C)[C@H](C=C(Cl)Cl)[C@H]1C(=O)OCc1cccc(Oc2ccccc2)c1,AC50,[3],12.5 µM (active)
CC1=CC[C@@H]2C[C@H]1C2(C)C,AC50,[3],18.7 µM (active)
NC(=O)NC(N)=O,outcome,[3],inactive
CCCCCCCCCCCCOC(C)=O,outcome,[3],inactive
